Compound activity from PubChem.
An excerpt weighted towards active compounds, which were near 7.9% of everything screened.
HT1080 IDH1KD tx = toxicity to HT-1080 IDH1 knockdown cells (counter line) | Potency, µM (highest dose often 46.1 µM), for the others: at the top dose activity, negative = toxicity, hits mostly cytotoxic | 2% of 360,000 active | HT-1080 IDH1 knockdown viability, ATP luminescence, 48 h;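 also: 0% = DMSO wells and -100% = cell-free medium wells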
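After a 2 h attachment period, IDH1KD HT-1080 cells took pin-transferred compound for 48 h at 37 °C; ATP-based luminescence after 10 min room-temperature reagent incubation reported viability.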
HT1080NT lethal = kills 2HG-producing HT-1080-NT fibrosarcoma cells | HT-1080-NT fibrosarcoma viability, CellTiter-Glo ATP luminescence, 48 h | Potency, µM (titrated, usually from 46.1 µM), for the others: top-dose activity, negative = less viability, most hits filed as cytotoxic | 1.6% of 360,000 active;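 also: NT is the 2HG producing partner of a matched IDH1 knockdown line; 0% = DMSO-treated cells and -100% = media-only wells without cells; nearly all actives have a fitted effect of over 55% in size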
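HT-1080-NT fibrosarcoma cells (2HG-overproducing), 750 cells/well in RPMI with 5% FBS, dosed after 2 h and incubated 48 h at 37C. CellTiter-Glo luminescence normalized to DMSO and no-cell wells; concentration-response curves fitted and classed.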
SW480 rereplic = DNA re-replication induction in SW480 cells | Potency, µM (highest dose often 46.1 µM), for inactives: at the top dose re-replication activation, most hits filed as activators | 1.8% of 340,000 active | SW480 DNA re-replication, Hoechst DNA content imaging, 48 h; also: % of control where 0% means no effect; nearly all actives have a fitted effect of over 55% in size
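Hoechst fluorescence of nuclei (405 nm excitation, 500-530 nm emission) measured by plate-scanning imager after 48 hr compound exposure at 37 C; re-replication scored as increased number of nuclei with elevated intensity.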
KB-V1 MDR tox = kills drug-selected multidrug resistant KB-V1 cells. KB-V1 MDR cells viability, CellTiter-Glo, 72 h. Potency, µM (highest dose often 46.1 µM), hits mostly cytotoxic. 3.4% of 400,000 active. AID 1347076; also: % is scaled to controls: 0 for no effect and ±100 for the full control effect; nearly all actives have a fitted effect of over 60% in size
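Compound-treated KB-V1 multidrug-resistant cells, 72 h, 37 degrees C; viability by CellTiter-Glo. Fitted qHTS curves give the values.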
MCF10A rereplic = induces DNA re-replication in MCF 10a normal breast cells; MCF 10A DNA re-replication, Hoechst nuclear intensity, 48 h; Potency, µM (top dose mostly 46.1 µM), inactives show at the highest dose activity, positive = re-replication, actives largely listed as activators; 2.9% of 350,000 active; AID 624296; also: % of control where 0% means no effect; nearly all actives have a fitted effect of over 50% in size
KB-3-1 cytotox = kills parental KB-3-1 adenocarcinoma cells; KB-3-1 viability, CellTiter-Glo ATP luminescence, 72 h; Potency, µM (highest dose often 46.1 µM), most hits filed as cytotoxic; 1.4% of 400,000 active; also: % is scaled to controls: 0 for no effect and ±100 for the full control effect; nearly all actives have a fitted effect of over 60% in size
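Cytotoxicity in the drug-sensitive parental line KB-3-1 was scored as loss of CellTiter-Glo luminescence following 72 h incubation with compound. Values come from curve fitting of normalized concentration-response data.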
An asterisk follows results filed as active; i = inactive; u = inconclusive; x = not tested or not shown; [ ] = another dose, or the depositor's remark. Calls follow the shape of the dose curve; as a rule, active = well fitted curve in the direction sought with a large enough effect; inconclusive = small, poorly fitted or top-dose-only effect, or another doubt; inactive = no such curve, though single readings can be large; an effect the other way counts as inactive or inconclusive. Potency is read from the fitted curve at half-maximal effect.

SMILES	HT1080 IDH1KD tx	HT1080NT lethal	SW480 rereplic	KB-V1 MDR tox	MCF10A rereplic	KB-3-1 cytotox
CN(CC(=O)Nc1ccccc1Cl)C(=O)COC(=O)CSc1ccc(F)cc1	0%	-9%	-4%	i	-2%	i
N#CC1=C2SCN(Cc3ccccc3)CN2C(=O)CC1c1ccccc1F (stereo unspecified)	-1%	-3%	-1%	i	14%	i
COc1ccc(S(=O)(=O)N2CCCCC2)cc1NC(=O)Cn1cnc2ccccc2c1=O	-9%	-9%	u	i	14%	i
CCOc1cccc(C2CC(=O)Nc3cc(OC)c(OC)cc32)c1 (stereo unspecified)	-2%	-6%	4%	i	0%	i
COC(=O)CSc1ncnc2scc(-c3ccccc3)c12	-7%	-23%	u	i	0%	i
COc1ccc(OC)c(N(CC(=O)Nc2cccnc2)S(=O)(=O)c2ccccc2)c1	3.3µM*	6.5µM*	-21%	u	2%	i
C=C1C(=O)O[C@@H]2[C@H]1CC[C@H](C)[C@]1(O)CCC(=O)[C@@]21C	u	u	u	i	23µM*	u
COc1ccc(C(=O)c2ccccc2CN2C(=O)c3ccccc3C2=O)cc1	5%	-1%	2%	16µM*	1%	i
Cc1ccc2nc(N3C(=O)C(O)=C(C(=O)c4cc5ccccc5o4)C3c3cccs3)sc2c1 (stereo unspecified)	-16%	-1%	19%	i	5.8µM*	i
CC12CCC(C(=O)NNc3ccccc3)(C(=O)C1=O)C2(C)C (stereo unspecified)	u	u	-1%	i	16µM*	i
Cc1cc(=O)n(Cc2ccc(OC(C)C)cc2)c(=S)[nH]1	-6%	u	u	i	u	i
Cc1cc(NC(=O)c2cccs2)cc(-c2nc3ncccc3o2)c1O	18%	14%	u	i	15%	i
CCN(CC)c1ccc(/C=N/NS(=O)(=O)c2ccc(C)c([N+](=O)[O-])c2)cc1	-14%	-18%	-3%	i	10%	i
Cc1ccc(C)c(NS(=O)(=O)c2cc(C(=O)Nc3ccccc3-c3ccccc3)ccc2C)c1	u	u	17%	4.6µM*	19%	u
O=C(Nc1cccc(Cl)c1)c1nc[nH]c1C(=O)NCCN(CCNC(=O)c1[nH]cnc1C(=O)Nc1cccc(Cl)c1)CCNC(=O)c1[nH]cnc1C(=O)Nc1cccc(Cl)c1	14%	u	1%	u	-3%	i
CN(C)Cc1c(O)ccc2c(=O)c(-c3ccc(Cl)cc3)coc12	7%	10%	u	i	0%	i
O=C(CCN1CCCCO1)NC1CCCc2c1cnn2-c1ccc(F)cc1F (stereo unspecified)	2%	16%	x	i	x	i
COC(=O)C1=C(CSCc2ccco2)NC(=O)NC1c1cc(C)ccc1C (stereo unspecified)	-4%	-15%	-3%	i	6%	i
CSCCC(NC(=O)c1ccccc1Cl)C(=O)NCCc1ccccn1 (stereo unspecified)	7%	5%	-5%	i	15%	i
O=C(COc1ccccc1F)Nc1ccc(S(=O)(=O)Nc2nccs2)cc1	-1%	-2%	-9%	i	27%	i
COc1ccccc1NC(=O)Cn1cnc2sc(C)c(S(=O)(=O)N3CCCCC3)c2c1=O	13%	16%	-38%	9.2µM*	-2%	i
O=C1C=CC(=Nc2cccc3c2C(=O)c2ccccc2-3)O1	-53%	0%	23µM*	i	u	u
O=[N+]([O-])c1ccc(Nc2ccccc2)c2nonc12	-9%	-4%	1%	i	-1%	i
CC(C)C[C@H]1CN(CCCC[C@H]2CNC(=O)C(=O)N2CCC2CCCCC2)C(=O)C(=O)N1CCC1CCCCC1	23µM*	1%	x	i	x	u
COc1ccccc1CNc1nc(NCc2ccc3occc3c2)c2sccc2n1	u	16µM*	x	i	x	i
SMILES	HT1080 IDH1KD tx	HT1080NT lethal	SW480 rereplic	KB-V1 MDR tox	MCF10A rereplic	KB-3-1 cytotox
OCc1ccnc2c(O)cccc12	-16%	-8%	1.2µM*	u	5.2µM*	u
CCOc1cccc(C2C(C(=O)c3ccco3)=C(O)C(=O)N2c2nnc(C)s2)c1 (stereo unspecified)	-9%	0%[9.24 µM]	5.8µM*	i	-5%	i
CCn1c(SCC(=O)C(C)(C)C)nnc1-c1ccccn1	6%	8%	1%	u	23µM*	i
O=C(NNc1nc(-c2ccc(Br)cc2)cs1)c1ccco1	u	-14%	u	i	2.6µM*	u
CCCOc1ccc(C(=O)CCC(=O)NNC(=O)c2ccncc2)cc1	-1%	4%	2%	5.8µM*	-2%	u
COc1ccc(OC)c(-c2oc3ccccc3c(=O)c2O)c1	u	u	u	i	0%	i
CCOC(=O)c1c(NC(C)=O)sc2c(OCCN(CC)CC)c(Br)ccc12	-28%	-6%	-47%	i	-23%[9.22 µM]	i
O=C1c2cccc3c(N4CCCCC4)ccc(c23)C(=O)N1c1ccc(O)cc1	-16%	1%	12µM*	i	5.8µM*	i
COc1ccc2nc(SCC(=O)NC3CCCCC3C)[nH]c2c1 (stereo unspecified)	u	u	u	u	16%	u
O=C(Nc1ccccc1Br)C1CCC(=O)N1Cc1ccccc1Cl (stereo unspecified)	4%	2%	2%	21µM*	3%	i
CCOC(=O)c1sc(NC(=O)CSc2nnc(Cc3ccccc3)o2)c(C(=O)OCC)c1C	6%	-17%	-2%	7.3µM*	18%	i
O=C(NCCOc1ccc(F)cc1)c1ccccc1SCc1ccccc1	-5%	-6%	-11%	u	u	i
CCC(C)NCCCOc1ccc(Cl)cc1C(C)(C)C (stereo unspecified)	-16%	-8%	-11%	u	u	i
CCCCNC(=O)C(Sc1ccccc1)c1ccccc1 (stereo unspecified)	2%	4%	-58%	15µM*	9%	i
CNS(=O)(=O)c1cccc(C(=O)OCC(=O)N(Cc2ccccc2)C(C)(C)C)c1	1%	18%	-8%	i	7%	i
Cc1cnc(C(=O)Nc2ccc(F)cc2)cn1	2%	22%	2%	u	-2%	i
Oc1ccc(F)c(CN2CCN(c3ncc(Cc4ccccc4)cn3)CC2)c1	u	u	x	u	x	i
Cc1ccc2nc(-c3ccc(NC(=O)CSc4ccccc4)cc3)[nH]c2c1	13µM*	u	-2%	i	-1%	i
